We go through 19 molecules from PubChem BioAssay (Tox21).

The nature of test [1]: qHTS assay for small molecules that induce genotoxicity in human embryonic kidney cells expressing luciferase-tagged ATAD5 (AID 651632). Also: nearly all actives have a fitted effect of over 15% in size. In short, it runs like this: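 Concentration-response screen for ATAD5 upregulation in HEK293T luciferase reporter cells; 16 hr treatment at 37C, then luminescence after 30 min with Amplite at room temperature.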
A short description of test [2]: qHTS assay for small molecule agonists of the p53 signaling pathway - cell viability (AID 651633; calls by dose curve;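 also: p53RE-bla HCT reporter cells with a stable beta-lactamase p53 reporter; series mostly up to about 83 µM; nearly all actives have a fitted effect of over 30% in size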). In short, it runs like this:
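p53RE-bla cells, seeded at 4,000 per well and rested 5 h at 37 C/5% CO2, received compounds in DMSO for 16 h at 37 C. CellTiter-Glo was then added, and luminescence was read after 30 min at room temperature to gauge cytotoxicity.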
In general terms: In qHTS, concentration-response curves come from the screen itself.

Test [3] is described as follows: qHTS assay for small molecules that induce genotoxicity in human embryonic kidney cells expressing luciferase-tagged ATAD5 - cell viability (AID 651634; calls by dose curve; also: nearly all actives have a fitted effect of over 25% in size). A digest of the protocol:
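15.5 hr compound or vehicle exposure of HEK293T cells expressing luciferase-tagged ATAD5 at 37C; live-cell protease activity is read by fluorescence after 30 min of CellTiter-Fluor.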

A short description of test [4]: qHTS assay for small molecule disruptors of the mitochondrial membrane potential - cell viability (AID 720634; calls by dose curve;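 also: human HepG2 liver cancer cells; series mostly up to about 83 µM; nearly all actives have a fitted effect of over 20% in size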). A digest of the protocol:
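In this qHTS format, HepG2 cells plated overnight were pinned with compound, incubated 1 hr, and assayed for ATP luminescence with CellTiter-Glo after m-MPI dye addition.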

Test [5] is described as follows: qHTS assay to test for compound auto fluorescence at 590 nm (red) in HepG2 cells (AID 720674). In short, it runs like this: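 Intrinsic compound fluorescence in the red window (Ex/Em 540/590 nm) is measured in attached HepG2 cells exposed for 1 hr, DMSO vehicle as baseline, benchmarked to Rose Bengal sodium.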
Test [6] is described as follows: qHTS assay to test for compound auto fluorescence at 535 nm (green) in HepG2 cells (AID 720675).
Test [7] is described as follows: qHTS assay to test for compound auto fluorescence at 460 nm (blue) in HEK293 cells (AID 720678). In short, it runs like this: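 Triamterene serves as the blue fluorophore standard. Compound signal at 405/460 nm is read in HEK293 wells (2,000 cells, 10% dialyzed FBS) after overnight treatment at 37C.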
Test [8] in a line: qHTS assay to test for compound auto fluorescence at 590 nm (red) in HEK293 cells (AID 720679). In short, it runs like this: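 We plated HEK293 cells in 10% dialyzed FBS medium, let them adhere for 4-5 hr, then added 23 nL compound. Overnight at 37C and 5% CO2 preceded fluorescence measurement at 540/590nm.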
A short description of test [9]: qHTS assay for small molecule disruptors of the mitochondrial membrane potential (AID 720635). Also: potency is read from the fitted curve at half-maximal effect. A digest of the protocol: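 HepG2 cells (2,000/well) attached overnight at 37C, then took compound for 1 hr at 37C, 5% CO2. Mito-MPS dye was added for 30 min; fluorescence was read at 490/535 nm (monomers) and 540/590 nm (aggregates).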

Each structure is given as a SMILES string. Unmarked numbers belong to inactive results. Results filed as inconclusive are left out. Calls of active or inactive are those of the source. Unless noted, calls follow the shape of the dose curve; as a rule, active = well fitted curve in the direction sought with a large enough effect in the repeat runs; inconclusive = weak or mixed curves; inactive = no such curve, though single readings can be large; an effect the other way counts as inactive or inconclusive.

In the case of `O=C(NC(O)C(Cl)(Cl)Cl)NC(O)C(Cl)(Cl)Cl` (centres undefined), the molecule was classed as inactive in [1], in [5], in [6], in test [7] and in test [8]. Moreover, the Potency entry in test [2], in test [3] and in test [4] was “inactive” in each case.

For `C=CCN1CC[C@]23CCCC[C@H]2[C@H]1Cc1ccc(O)cc13`, the molecule was classed as inactive in test [1], in test [5], in test [6], in test [7] and in [8]. The Potency result in test [2] and in test [3] was “inactive” throughout.

With `CCCC(C)C1(CC)C(=O)N=C(S)NC1=O` (centres undefined), the Potency entry in test [2], in [3], in test [4] and in test [9] was “inactive” in each case. For the same molecule, the molecule was classed as inactive in test [5], in test [6], in test [7] and in test [8].

`NNCc1ccccc1`: the Potency result in test [2], in [3] and in test [4] was “inactive” each time. Further, the Potency in [9] was 24.8 µM (active). The result in test [5], in [6], in test [7] and in test [8] was inactive.

Turning to `CC[C@@H](CO)NC(=O)[C@@H]1C=C2c3cccc4c3c(cn4C)C[C@H]2N(C)C1`, the molecule was classed as inactive in test [1], in test [5], in test [6] and in test [8]. In addition, the Potency entry in test [2], in [3] and in test [4] was “inactive” in each case.

With `O=C(Cl)C(Cl)Cl`, the outcome in test [1], in test [5], in test [6], in test [7] and in test [8] was inactive. In addition, the Potency result in test [2], in [3] and in test [4] was “inactive” each time.

`ClCCCCl`: the outcome in [1], in [5], in test [6], in test [7] and in [8] was inactive. Further, the Potency entry in [2], in test [3] and in [4] was “inactive” each time.

On to `O=c1[nH]c2ccccc2o1`, for which the call in [1], in test [5], in test [6] and in [7] was inactive. Also, the Potency result in test [3], in test [4] and in test [9] was “inactive” in each case.

As to `O=C(O)C(Cl)Br` (centres undefined), the Potency entry in test [2], in test [3] and in test [4] was “inactive” each time. Besides, the molecule was classed as inactive in test [5], in [6] and in test [7].

As for `CC(C)(N)Cc1ccc(Cl)cc1`, the outcome in test [1], in test [5], in [6], in [7] and in test [8] was inactive. The Potency result in test [2], in test [3] and in test [4] was “inactive” throughout.

As for `CN(C)C1CCCCC1`, the Potency result in test [2], in test [3] and in test [4] was “inactive” throughout. Further, the molecule was classed as inactive in [5], in [6], in test [7] and in test [8].

Take `Cc1ccc(Cl)c(O)c1`: the molecule was classed as inactive in [1], in [5], in [6], in [7] and in [8]. The Potency entry in test [2], in test [3] and in test [4] was “inactive” each time.

Consider `CCOC(=O)CCl`, for which the outcome in test [1], in test [5], in [6], in [7] and in test [8] was inactive. In addition, the Potency entry in test [2], in test [3] and in test [4] was “inactive” each time.

As for `C=C1C[C@@H]2[C@H](CC[C@]3(C)C(=O)CC[C@@H]23)[C@@]2(C)C=CC(=O)C=C12`, the outcome in [1], in test [5], in test [6], in test [7] and in test [8] was inactive. Besides, the Potency entry in [2], in test [3] and in test [4] was “inactive” in each case.

`NC1(c2ccccc2)CCCCC1`: the outcome in [1], in test [5], in [6], in test [7] and in test [8] was inactive. For the same molecule, the Potency result in test [2], in test [3] and in [4] was “inactive” throughout.

In the case of `[O-][Br+2]([O-])O`, the call in [1], in test [5], in test [6], in test [7] and in [8] was inactive. Also, the Potency result in test [2] and in test [4] was “inactive” throughout.

In the case of `CON(C)C(=O)Nc1ccc(Br)cc1`, the molecule was classed as inactive in [1], in test [5], in test [6], in test [7] and in [8]. The Potency result in [2], in test [3] and in test [4] was “inactive” throughout.

As to `CN(C)CCN(C)C`, the molecule was classed as inactive in [1], in test [5], in [6], in [7] and in test [8]. Also, the Potency entry in test [3] and in test [4] was “inactive” in each case.

For `NC(=O)CS(=O)C(c1ccccc1)c1ccccc1` (centres undefined), the molecule was classed as inactive in test [1], in test [5], in test [6], in [7] and in test [8]. For the same molecule, the Potency entry in test [2], in test [3] and in test [4] was “inactive” each time.
